Laboratory results from the antibiotic and cytotoxicity screens of Wong et al. (2023).
The whole screen tested about 39,000 compounds, of which about 3,300 (8.5%) were called active. The list comes from a sample in which actives are over-represented; it also holds similar structures and randomly drawn compounds.

These molecules were tested on HepG2 (assay: cytotoxicity call (relative viability < 0.9)). Details: 10 µM.

Compound | cytotoxicity call
NCCc1c(C(=O)O)[nH]c2ccc(Br)cc12 | inactive
CNC(=O)[C@H]1O[C@@H](n2cnc3c(NCc4cccc(I)c4)ncnc32)[C@H](O)[C@@H]1O | inactive
COc1cc2c(cc1OC)CN(C(=O)[C@H]1[C@@H]3C(=O)O[C@@H](c4ccccc4)[C@@H](c4ccccc4)N3[C@@H](c3ccccc3OCCO)[C@]13C(=O)Nc1ccc(C#CC4=CCCCC4)cc13)CC2 | inactive
C=CC[C@@H](CC(=O)N(CCO)Cc1ccccc1)C(=O)NC[C@@H](OC(=O)[C@@H](CC=C)Cc1ccc(F)cc1)c1ccccc1 | inactive
Nc1nc(Cl)nc2c1ncn2[C@@H]1O[C@H](CO)[C@@H](O)[C@H]1O | inactive
Cc1noc(C)c1NC(=O)N(C)C[C@@H]1Oc2c(NC(=O)C3CCOCC3)cccc2C(=O)N([C@H](C)CO)C[C@@H]1C | inactive
O=C(C[C@H]1CC[C@H]2[C@@H](COC[C@H](O)CN2Cc2ccccc2F)O1)N[C@H]1CCN(Cc2ccccc2)C1 | inactive
COCC#Cc1ccc([C@@H]2[C@@H](CO)N3C(=O)CN(C(=O)C4CCOCC4)C[C@@H]23)cc1 | inactive
COc1ccc(CN2CCN(C(c3ccc(F)cc3)c3ccc(F)cc3)CC2)c(OC)c1OC.Cl | active
COc1cccc(S(=O)(=O)N2[C@@H]3CC[C@@H](C3)[C@H]2c2nc3cccc(OCc4ccc(F)cc4)c3[nH]2)c1 | active
COc1ccc2c3c([nH]c2c1)[C@@H](CO)N(C[C@]13CCN(CC1)S(=O)(=O)C)C(=O)Nc1ccc(cc1)F | inactive
CO[C@@H]1CN(C)C(=O)c2ccc(NC(=O)Nc3ccccc3F)cc2OC[C@@H](C)N(C(=O)Nc2ccccc2F)C[C@H]1C | inactive
CCS(=O)(=O)N1C[C@]2(CN(Cc3cccc(c3)Cl)[C@@H](CO)c3c2c2ccc(cc2n3C)OC)C1 | inactive
Cc1ccc(S(=O)(=O)N(C)C[C@@H]2OCCCC[C@@H](C)Oc3ccc(NC(=O)NC4CCCCC4)cc3C(=O)N([C@@H](C)CO)C[C@H]2C)cc1 | inactive
Cc1ccc(S(=O)(=O)N(C)C[C@H]2OCCCC[C@H](C)Oc3ccc(NS(=O)(=O)c4ccc(Cl)cc4)cc3C(=O)N([C@@H](C)CO)C[C@@H]2C)cc1 | active
C[C@@H]1CCCCO[C@@H](CN(C)Cc2ccc(C(F)(F)F)cc2)[C@H](C)CN([C@H](C)CO)C(=O)c2cc(NS(=O)(=O)c3ccc(Cl)cc3)ccc2O1 | active
COCCOC(=O)N1C(=O)[C@@]2(c3cc(C#Cc4ccc(OC)cc4)ccc31)[C@H](C(=O)N1CCCCCCC1)[C@H]1C(=O)O[C@H](c3ccccc3)[C@H](c3ccccc3)N1[C@@H]2c1ccc(OCCO)cc1 | inactive
CC(=O)Oc1cc2c(c(C)c1OC(C)=O)CC=C1[C@@]2(C)CC[C@@]2(C)[C@H]3C[C@](C)(C(=O)O)CC[C@]3(C)CC[C@]12C | active
C[C@H]1CN([C@@H](C)CO)C(=O)c2cccc(NC(=O)c3nc4ccccc4s3)c2O[C@H]1CN(C)S(=O)(=O)c1cn(C)cn1 | inactive
COCCNC(=O)C[C@@H]1CC[C@@H]2[C@H](COc3ccc(NC(=O)Nc4cccc(F)c4)cc3C(=O)N2C)O1 | inactive
O=C(CCCCCCC(=O)Nc1ccc([C@H]2O[C@@H](COc3ccccc3)C[C@H](c3ccccc3)O2)cc1)NO | inactive
COc1ccc(NC(=O)Nc2ccc3c(c2)C(=O)N([C@@H](C)CO)C[C@@H](C)[C@@H](CN(C)S(=O)(=O)c2ccc(C)cc2)OCCCC[C@@H](C)O3)cc1 | inactive

Compound | cytotoxicity call
O=C(CCn1ccc(=O)[nH]c1=O)Nc1ccc2c(c1)NC(=O)CO2 | inactive
C[C@H]1CCCCO[C@H](CN(C)C(=O)Nc2ccc3c(c2)OCO3)[C@@H](C)CN([C@@H](C)CO)C(=O)c2cc(NS(=O)(=O)c3ccc(Cl)cc3)ccc2O1 | active
CC(C)N1C[C@@H](C)[C@H](CN(C)S(=O)(=O)c2ccc(F)cc2)OCCCC[C@H](C)Oc2ccc(NC(=O)Nc3ccccc3)cc2C1=O | inactive
COc1cccc(S(=O)(=O)Nc2ccc3c(c2)[C@@H]2C[C@H](CC(=O)NC4CCCCC4)O[C@@H](CO)[C@@H]2O3)c1 | inactive
C[C@H](N[C@@H](CCc1ccccc1)C(=O)O)C(=O)N1CCC[C@H]1C(=O)O | inactive
CC(C)NC(=O)N(C)C[C@H]1Oc2ccc(NC(=O)CCC(F)(F)F)cc2CC(=O)N([C@@H](C)CO)C[C@@H]1C | active
C[C@@H]1CN([C@@H](C)CO)C(=O)c2cc(NC(=O)Cc3cn(C)c4ccccc34)ccc2O[C@H]1CN(C)Cc1ccc(Cl)c(Cl)c1 | active
Nc1nc(=O)c2nc(CNc3ccc(C(=O)N[C@@H](CCC(=O)O)C(=O)O)cc3)cnc2[nH]1 | inactive
O=C(C[C@@H]1CC[C@H]2[C@@H](COC[C@@H](O)CN2C(=O)c2ccccc2)O1)NCCCN1CCOCC1 | inactive
Cc1ccc(S(=O)(=O)N(C)C[C@@H]2Oc3cc(C#Cc4ccccc4)ccc3S(=O)(=O)N([C@@H](C)CO)C[C@H]2C)cc1 | inactive
Cc1ccc(S(=O)(=O)N(C)C[C@@H]2OCCCC[C@@H](C)Oc3ccc(NC(=O)CCC(F)(F)F)cc3C(=O)N([C@H](C)CO)C[C@H]2C)cc1 | inactive
COCOC[C@H](C)N1C[C@@H](C)[C@H](CN(C)S(=O)(=O)c2ccc(F)cc2)OCCCC[C@H](C)Oc2ccc(NC(=O)Nc3ccccc3)cc2C1=O | inactive
C[C@@H]1CN([C@H](C)CO)S(=O)(=O)c2ccc(-c3cccc(F)c3)cc2O[C@@H]1CN(C)S(C)(=O)=O | inactive
O=S1(=O)CC[C@H](N[C@H]2CCS(=O)(=O)C2)C1 | inactive
C[C@H](CO)N1C[C@H](C)[C@@H](CN(C)Cc2ccc(C(F)(F)F)cc2)OCCCC[C@H](C)Oc2ccc(NC(=O)Nc3ccccc3)cc2C1=O | active
C[C@@H]1CN([C@H](C)CO)C(=O)c2cc(NS(=O)(=O)c3ccc(Cl)cc3)ccc2O[C@@H](C)CCCCO[C@H]1CN(C)C(=O)Nc1ccc2c(c1)OCO2 | inactive
C[C@H]1CN([C@@H](C)CO)C(=O)c2cc(NC(=O)Nc3ccc4c(c3)OCO4)ccc2O[C@@H]1CN(C)Cc1ccc(Cl)c(Cl)c1 | inactive
Clc1ccc2c(c1)C(N1CCNCC1)=Nc1ccccc1O2 | active
C[C@H]1CN([C@@H](C)CO)C(=O)c2cccc(NS(=O)(=O)c3ccc(F)cc3)c2O[C@@H]1CN(C)CC1CC1 | inactive
O=C(C[C@@H]1CC[C@H]2[C@@H](COC[C@@H](O)CN2C(=O)Nc2ccc(C(F)(F)F)cc2)O1)NCCc1ccncc1 | inactive
COC(=O)/C=C/C(=O)O | inactive
C[C@H]1CN([C@@H](C)CO)C(=O)c2cc(NC(=O)CCCCCC(=O)Nc3ccccc3N)ccc2O[C@@H]1CN(C)C(=O)Nc1ccc(C(F)(F)F)cc1 | inactive

Compound | cytotoxicity call
COc1ccc(CN(C)C[C@@H]2OCCCC[C@H](C)Oc3ccc(NC(=O)Nc4ccc(OC)cc4)cc3C(=O)N([C@@H](C)CO)C[C@@H]2C)cc1 | active
CN(C)CCCNC(=O)[C@H]1[C@H](CO)[C@H]2Cn3c(ccc(-c4ccncc4)c3=O)[C@@H]1N2C(=O)C1CC1 | inactive
C[C@@H]1CCCCO[C@H](CN(C)Cc2ccc(C(=O)O)cc2)[C@H](C)CN([C@@H](C)CO)C(=O)c2cc(NC(=O)Nc3cccc4ccccc34)ccc2O1 | inactive
Cc1noc(C)c1S(=O)(=O)N(C)C[C@H]1OCCCC[C@H](C)Oc2ccc(NC(=O)Nc3ccc(C(F)(F)F)cc3)cc2C(=O)N([C@H](C)CO)C[C@H]1C | inactive
CN1CCN(C(=O)C[C@H]2CC[C@@H]3[C@H](COC[C@@H](O)CN3C(=O)C3CC3)O2)CC1 | inactive
C[C@@H]1CN([C@@H](C)CO)C(=O)c2cccc(NC(=O)c3ccc(-c4nccs4)cc3)c2O[C@H]1CN(C)Cc1ccc(C(F)(F)F)cc1 | inactive
COc1ccc(S(=O)(=O)Nc2ccc3c(c2)C(=O)N([C@@H](C)CO)C[C@H](C)[C@H](CN(C)Cc2ccc(Cl)c(Cl)c2)OCCCC[C@@H](C)O3)cc1 | active
Cc1noc(C)c1NC(=O)Nc1ccc2c(c1)C(=O)N([C@@H](C)CO)C[C@H](C)[C@@H](CN(C)C(=O)Cc1ccccc1)OCCCC[C@H](C)O2 | inactive
CCCNC(=O)N[C@H]1C=C[C@H](CC(=O)N2CCN(C)CC2)O[C@H]1CO | inactive
CCS(=O)(=O)NCC[C@H]1CC[C@H](NC(=O)Cc2ccccn2)[C@@H](CO)O1 | inactive
COc1ccc(S(=O)(=O)Nc2ccc3c(c2)CC(=O)N([C@@H](C)CO)C[C@@H](C)[C@@H](CN(C)S(=O)(=O)c2ccccc2)O3)cc1 | inactive
O=c1[nH]c(=S)[nH]nc1O | inactive
COc1ccc2c(C)cc(=O)oc2c1 | inactive
C[C@@H]1CN([C@H](C)CO)C(=O)c2cc(NS(=O)(=O)c3cn(C)cn3)ccc2O[C@@H](C)CCCCO[C@@H]1CN(C)C(=O)CCCN(C)C | inactive
O=C1CSC(/N=C/c2ccccc2O)=NN1 | active
C[C@@H]1CN([C@H](C)CO)C(=O)c2cc(NS(=O)(=O)c3ccc(Cl)cc3)ccc2O[C@@H](C)CCCCO[C@@H]1CN(C)Cc1ccc(C(F)(F)F)cc1 | inactive
C[C@H]1CCCCO[C@H](CN(C)Cc2ccncc2)[C@@H](C)CN([C@@H](C)CO)C(=O)c2cc(NC(=O)Nc3cccc4ccccc34)ccc2O1 | inactive
C[C@@H]1CCCCO[C@@H](CN(C)S(=O)(=O)c2cccs2)[C@@H](C)CN([C@@H](C)CO)C(=O)c2cc(NC(=O)NC3CCCCC3)ccc2O1 | inactive
c1ccc(-c2cc(-c3ccccc3)n(-c3ccccc3)n2)cc1 | inactive
C[C@H](CO)N1C[C@H](C)[C@H](CN(C)Cc2ccc3c(c2)OCO3)Oc2ccc(NC(=O)Nc3cccc4ccccc34)cc2CC1=O | inactive
CO[C@@H](CN(C)S(=O)(=O)c1cn(C)cn1)[C@H](C)CN(C(=O)Nc1ccc(C(F)(F)F)cc1)[C@@H](C)CO | inactive
CC(C)NC(=O)N(C)C[C@H]1Oc2ccc(NS(=O)(=O)c3cn(C)cn3)cc2CC(=O)N([C@@H](C)CO)C[C@@H]1C | inactive
